From the supplement of paper PMC10849652
About 7,900 targets were measured; listed, in parts, are those with a hit and a random draw of the rest. About 0.6% of all pairs of compound and target were hits. Unmarked numbers belong to inactive results.

Tests used:
Assay in all cases: log2 fold change, soluble protein after heating vs DMSO (PISA); higher = thermal stabilisation; K562 cells, 10 uM, 30 min; active = over 0.2 and 3.5 SD of the protein, either way, in both replicates (recomputed)
bafetinib = compound: Cc1ccc(NC(=O)c2ccc(CN3CC[C@H](N(C)C)C3)c(C(F)(F)F)c2)cc1Nc1nccc(-c2cncnc2)n1 [bafetinib]
In short: (§1)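 Quantification of soluble protein used TMTpro 16plex LC-MS/MS, with channel sums equalised. Samples were the supernatant after 21,000xg for 90 min of pooled aliquots from K562 cells (2×10^6 cells/mL) treated with 10 μM compound for 30 min, heated for 3 min over 48°C-58°C, and extracted in PBS with 0.5% NP-40 at 4°C. Values, from duplicates, describe thermal stability against control samples on a log2 fold-change scale.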

[1] = compound: Cc1cccc(CC(=O)N2CCc3c2ccc(-c2cn(C)c4ncnc(N)c24)c3F)n1
In short: as §1

nilotinib = compound: Cc1cn(-c2cc(NC(=O)c3ccc(C)c(Nc4nccc(-c5cccnc5)n4)c3)cc(C(F)(F)F)c2)cn1 [nilotinib]
In short: as §1

[2] = compound: Cc1nc(Nc2n[nH]c3c2CN(C(=O)N[C@H](CN(C)C)c2ccccc2)C3(C)C)c2sccc2n1
In short: as §1

dasatinib = compound: Cc1nc(Nc2ncc(C(=O)Nc3c(C)cccc3Cl)s2)cc(N2CCN(CCO)CC2)n1 [dasatinib]
In short: as §1

[3] = compound: Cc1ncc(-c2ccnc(Nc3ccc(S(C)(=O)=O)cc3)n2)n1C(C)C
In short: as §1

[4] = compound: Cn1cc(-c2ccc3c(c2)CCN3C(=O)Cc2cccc(C(F)(F)F)c2)c2c(N)ncnc21
In short: as §1

[5] = compound: Cn1cc(-c2ccc3nnc(C(F)(F)c4ccc5ncccc5c4)n3n2)cn1
In short: as §1

tipifarnib = compound: Cn1cncc1[C@@](N)(c1ccc(Cl)cc1)c1ccc2c(c1)c(-c1cccc(Cl)c1)cc(=O)n2C [tipifarnib]
In short: as §1

mubritinib = compound: FC(F)(F)c1ccc(/C=C/c2nc(COc3ccc(CCCCn4ccnn4)cc3)co2)cc1 [mubritinib]
In short: as §1

[6] = compound: NC(=O)Nc1cc(-c2cccc(F)c2)sc1C(=O)N[C@H]1CCCNC1
In short: as §1

[7] = compound: NC(=O)c1cnc(N[C@@H]2CCCC[C@@H]2N)nc1Nc1cccc(-n2nccn2)c1
In short: as §1

[8] = compound: NC1(c2ccc(-c3nc4ccn5c(=O)[nH]nc5c4cc3-c3ccccc3)cc2)CCC1
In short: as §1

[9] = compound: NCC(=O)Nc1ccc(-n2nc(C(F)(F)F)cc2-c2ccc3c(ccc4ccccc43)c2)cc1
In short: as §1

entinostat = compound: Nc1ccccc1NC(=O)c1ccc(CNC(=O)OCc2cccnc2)cc1 [entinostat]
In short: as §1

vorinostat = compound: O=C(CCCCCCC(=O)Nc1ccccc1)NO [vorinostat]
In short: as §1

citarinostat = compound: O=C(CCCCCCNC(=O)c1cnc(N(c2ccccc2)c2ccccc2Cl)nc1)NO [citarinostat]
In short: as §1

silmitasertib = compound: O=C(O)c1ccc2c(c1)nc(Nc1cccc(Cl)c1)c1ccncc12 [silmitasertib]
In short: as §1

[10] = compound: O=C1NC(=O)C(c2cnc3ccccn23)=C1c1cn2c3c(cc(F)cc13)CN(C(=O)N1CCCCC1)CC2
In short: as §1

[11] = compound: c1cc(OCCN2CCCCC2)cc(-c2n[nH]c3ccc(-c4nnc[nH]4)cc23)c1
In short: as §1

Chain of UniProt Q16513 (Q16513 whole entry, looked up): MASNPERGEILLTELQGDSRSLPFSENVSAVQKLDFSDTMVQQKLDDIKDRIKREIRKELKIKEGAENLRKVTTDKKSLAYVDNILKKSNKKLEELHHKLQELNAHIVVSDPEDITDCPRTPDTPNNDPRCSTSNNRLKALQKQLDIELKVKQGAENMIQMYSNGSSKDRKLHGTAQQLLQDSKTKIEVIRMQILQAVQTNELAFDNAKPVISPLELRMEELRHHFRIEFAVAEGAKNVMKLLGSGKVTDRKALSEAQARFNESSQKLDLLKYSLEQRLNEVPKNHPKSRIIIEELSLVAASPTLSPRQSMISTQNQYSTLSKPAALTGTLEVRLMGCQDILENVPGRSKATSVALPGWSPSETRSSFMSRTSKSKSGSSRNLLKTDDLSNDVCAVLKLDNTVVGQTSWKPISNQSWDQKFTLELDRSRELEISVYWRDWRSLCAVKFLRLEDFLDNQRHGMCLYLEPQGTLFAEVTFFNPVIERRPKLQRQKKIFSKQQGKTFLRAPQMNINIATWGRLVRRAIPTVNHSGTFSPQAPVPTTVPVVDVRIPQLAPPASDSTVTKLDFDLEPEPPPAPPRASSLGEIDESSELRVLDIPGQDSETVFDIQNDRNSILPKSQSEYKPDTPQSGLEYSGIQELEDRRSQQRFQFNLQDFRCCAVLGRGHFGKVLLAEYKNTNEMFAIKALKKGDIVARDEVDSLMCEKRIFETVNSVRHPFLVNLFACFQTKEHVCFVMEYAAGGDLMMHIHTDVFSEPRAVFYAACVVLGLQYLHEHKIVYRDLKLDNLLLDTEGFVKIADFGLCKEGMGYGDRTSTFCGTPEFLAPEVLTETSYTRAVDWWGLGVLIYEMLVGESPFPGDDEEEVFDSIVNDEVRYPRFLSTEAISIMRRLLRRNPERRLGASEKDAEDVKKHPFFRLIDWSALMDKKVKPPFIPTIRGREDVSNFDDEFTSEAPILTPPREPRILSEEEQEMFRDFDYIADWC
Chain of UniProt O43164 (O43164 whole entry, looked up): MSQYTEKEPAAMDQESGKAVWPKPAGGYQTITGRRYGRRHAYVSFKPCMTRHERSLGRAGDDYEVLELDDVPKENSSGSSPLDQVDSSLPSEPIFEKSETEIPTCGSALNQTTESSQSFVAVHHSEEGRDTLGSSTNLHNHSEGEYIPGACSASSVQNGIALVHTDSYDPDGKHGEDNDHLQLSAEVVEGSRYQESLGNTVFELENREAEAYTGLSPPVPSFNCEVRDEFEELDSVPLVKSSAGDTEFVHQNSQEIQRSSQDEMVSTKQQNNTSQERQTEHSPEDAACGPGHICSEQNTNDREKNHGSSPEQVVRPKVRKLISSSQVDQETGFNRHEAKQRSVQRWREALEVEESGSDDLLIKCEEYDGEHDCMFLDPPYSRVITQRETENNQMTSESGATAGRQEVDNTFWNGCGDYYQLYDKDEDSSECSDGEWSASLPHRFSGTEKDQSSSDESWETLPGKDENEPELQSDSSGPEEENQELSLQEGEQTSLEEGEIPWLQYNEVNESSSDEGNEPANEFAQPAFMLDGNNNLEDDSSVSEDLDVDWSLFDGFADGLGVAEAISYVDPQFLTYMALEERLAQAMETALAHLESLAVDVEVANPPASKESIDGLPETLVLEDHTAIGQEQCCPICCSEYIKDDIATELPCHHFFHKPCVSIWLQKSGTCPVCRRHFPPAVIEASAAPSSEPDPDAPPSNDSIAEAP
Chain of UniProt Q9NW08 (Q9NW08 whole entry, looked up): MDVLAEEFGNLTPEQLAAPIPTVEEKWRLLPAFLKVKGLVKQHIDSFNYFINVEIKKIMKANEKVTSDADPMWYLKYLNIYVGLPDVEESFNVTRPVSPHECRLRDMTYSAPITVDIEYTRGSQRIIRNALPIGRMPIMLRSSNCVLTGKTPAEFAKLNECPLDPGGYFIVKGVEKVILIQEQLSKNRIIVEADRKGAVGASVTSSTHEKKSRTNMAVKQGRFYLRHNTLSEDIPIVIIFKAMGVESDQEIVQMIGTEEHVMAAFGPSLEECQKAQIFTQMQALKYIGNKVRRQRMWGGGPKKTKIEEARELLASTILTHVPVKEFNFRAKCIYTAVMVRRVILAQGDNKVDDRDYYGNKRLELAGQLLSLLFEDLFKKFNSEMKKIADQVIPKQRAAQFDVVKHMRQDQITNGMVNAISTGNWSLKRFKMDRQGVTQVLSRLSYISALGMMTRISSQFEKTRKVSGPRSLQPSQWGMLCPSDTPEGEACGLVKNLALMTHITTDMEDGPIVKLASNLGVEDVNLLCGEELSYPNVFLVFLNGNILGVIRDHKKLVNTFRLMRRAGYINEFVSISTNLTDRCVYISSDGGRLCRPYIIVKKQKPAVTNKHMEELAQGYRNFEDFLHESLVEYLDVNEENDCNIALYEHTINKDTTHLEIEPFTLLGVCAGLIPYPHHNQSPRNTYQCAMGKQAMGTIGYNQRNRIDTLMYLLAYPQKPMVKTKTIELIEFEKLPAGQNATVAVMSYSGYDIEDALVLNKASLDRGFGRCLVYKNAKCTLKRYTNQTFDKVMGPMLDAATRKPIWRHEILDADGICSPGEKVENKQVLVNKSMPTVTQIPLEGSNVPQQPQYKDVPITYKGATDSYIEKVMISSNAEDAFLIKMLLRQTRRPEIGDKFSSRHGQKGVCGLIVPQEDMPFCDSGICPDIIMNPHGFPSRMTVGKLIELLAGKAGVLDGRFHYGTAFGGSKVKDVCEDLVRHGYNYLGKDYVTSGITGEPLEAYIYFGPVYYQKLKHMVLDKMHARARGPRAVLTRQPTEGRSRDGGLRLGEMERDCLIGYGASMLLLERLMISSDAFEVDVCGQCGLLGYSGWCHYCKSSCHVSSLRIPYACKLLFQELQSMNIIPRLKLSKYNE
Chain of UniProt Q14181 (Q14181 whole entry, looked up): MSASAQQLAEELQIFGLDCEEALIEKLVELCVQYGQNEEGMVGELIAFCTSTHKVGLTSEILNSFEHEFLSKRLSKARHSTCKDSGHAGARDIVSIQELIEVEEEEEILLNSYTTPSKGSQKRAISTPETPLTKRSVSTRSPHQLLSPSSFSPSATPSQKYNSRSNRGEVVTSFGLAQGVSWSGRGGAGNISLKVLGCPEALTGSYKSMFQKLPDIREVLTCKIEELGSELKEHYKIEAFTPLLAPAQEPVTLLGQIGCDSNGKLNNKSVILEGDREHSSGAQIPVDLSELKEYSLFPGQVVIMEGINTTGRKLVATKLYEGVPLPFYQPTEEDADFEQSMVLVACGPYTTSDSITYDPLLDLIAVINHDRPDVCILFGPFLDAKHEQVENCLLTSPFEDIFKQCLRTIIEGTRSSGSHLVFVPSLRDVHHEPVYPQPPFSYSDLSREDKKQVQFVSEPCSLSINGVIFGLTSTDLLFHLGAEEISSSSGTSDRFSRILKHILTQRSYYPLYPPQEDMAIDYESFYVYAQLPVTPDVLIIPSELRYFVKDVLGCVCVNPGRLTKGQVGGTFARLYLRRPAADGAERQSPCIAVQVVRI
Chain of UniProt P62191 (P62191 whole entry, looked up): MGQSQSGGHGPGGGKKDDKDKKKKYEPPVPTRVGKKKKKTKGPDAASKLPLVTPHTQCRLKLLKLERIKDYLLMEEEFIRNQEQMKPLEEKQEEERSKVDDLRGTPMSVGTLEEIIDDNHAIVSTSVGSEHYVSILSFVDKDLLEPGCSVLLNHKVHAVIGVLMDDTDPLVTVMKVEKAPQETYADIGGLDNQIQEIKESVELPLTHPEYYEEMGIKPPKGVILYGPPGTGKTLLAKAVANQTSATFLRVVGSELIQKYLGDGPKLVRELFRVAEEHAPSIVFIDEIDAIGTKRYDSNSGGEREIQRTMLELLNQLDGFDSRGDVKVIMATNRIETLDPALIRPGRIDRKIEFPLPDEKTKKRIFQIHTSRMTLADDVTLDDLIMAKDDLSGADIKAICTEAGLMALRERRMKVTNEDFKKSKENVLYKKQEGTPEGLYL
Chain of UniProt Q9UBV8 (Q9UBV8 whole entry, looked up): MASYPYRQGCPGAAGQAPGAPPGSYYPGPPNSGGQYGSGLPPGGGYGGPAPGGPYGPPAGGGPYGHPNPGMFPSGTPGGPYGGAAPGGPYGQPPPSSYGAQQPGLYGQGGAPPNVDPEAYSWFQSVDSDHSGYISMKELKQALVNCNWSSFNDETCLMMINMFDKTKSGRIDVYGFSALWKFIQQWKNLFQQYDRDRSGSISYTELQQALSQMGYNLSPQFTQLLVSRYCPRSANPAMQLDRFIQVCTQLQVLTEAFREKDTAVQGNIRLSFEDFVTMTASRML
Chain of UniProt O75439 (O75439 whole entry, looked up): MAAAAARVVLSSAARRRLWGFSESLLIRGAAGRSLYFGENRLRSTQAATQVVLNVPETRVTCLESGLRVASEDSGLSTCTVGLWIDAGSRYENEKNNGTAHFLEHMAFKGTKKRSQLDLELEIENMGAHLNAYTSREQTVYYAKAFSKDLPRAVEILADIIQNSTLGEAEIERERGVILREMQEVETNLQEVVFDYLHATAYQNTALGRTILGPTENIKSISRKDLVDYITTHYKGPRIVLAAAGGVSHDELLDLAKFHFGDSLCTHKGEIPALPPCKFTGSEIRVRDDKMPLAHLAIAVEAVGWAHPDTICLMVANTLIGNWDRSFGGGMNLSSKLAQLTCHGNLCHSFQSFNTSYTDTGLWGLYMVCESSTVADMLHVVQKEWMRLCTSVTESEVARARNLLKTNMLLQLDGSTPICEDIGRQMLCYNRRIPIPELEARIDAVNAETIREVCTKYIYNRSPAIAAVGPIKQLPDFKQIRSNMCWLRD

| Target | log2 fold change (bafetinib) | log2 fold change [1] | log2 fold change (nilotinib) | log2 fold change [2] | log2 fold change (dasatinib) | log2 fold change [3] | log2 fold change [4] | log2 fold change [5] | log2 fold change (tipifarnib) | log2 fold change (mubritinib) | log2 fold change [6] | log2 fold change [7] | log2 fold change [8] | log2 fold change [9] | log2 fold change (entinostat) | log2 fold change (vorinostat) | log2 fold change (citarinostat) | log2 fold change (silmitasertib) | log2 fold change [10] | log2 fold change [11] |
| --- | --- | --- | --- | --- | --- | --- | --- | --- | --- | --- | --- | --- | --- | --- | --- | --- | --- | --- | --- | --- |
| PEF1 (UniProt Q9UBV8) | -0.106 | 0.089 | -0.005 | 0.012 | -0.047 | -0.013 | 0.132 | 0.113 | -0.126 | 0.099 | -0.029 | -0.026 | -0.219 | -0.036 | 0.128 | 0.01 | 0.045 | 0.028 | -0.103 | -0.02 |
| PKN2 (UniProt Q16513) | 0.068 | 0.062 | 0.125 | -0.219 | -0.138 | 0.051 | 0.016 | 0.01 | -0.059 | 0.048 | -0.055 | -0.134 | -0.051 | -0.021 | 0.105 | 0.023 | 0.073 | 0.01 | -0.008 | -0.086 |
| PMPCB (UniProt O75439) | 0.035 | 0.025 | -0.054 | 0.089 | 0.098 | -0.04 | 0.105 | 0.046 | 0.269 (active) | 0.053 | -0.03 | 0.024 | -0.02 | 0.023 | -0.043 | -0.009 | 0.037 | -0.103 | -0.012 | 0.023 |
| POLR3B (UniProt Q9NW08) | 0.104 | 0.045 | -0.111 | -0.285 | -0.238 | -0.028 | -0.059 | 0.089 | -0.108 | -0.086 | -0.05 | 0.017 | -0.124 | -0.009 | -0.014 | 0.088 | -0.022 | 0.111 | 0.104 | -0.047 |
| PDPK1 (UniProt O15530) | -0.06 | 0.051 | -0.104 | 0.089 | -0.169 | -0.084 | 0.077 | 0.011 | -0.043 | 0.022 | 0.238 (active) | -0.111 | -0.314 (active) | -0.061 | 0.034 | 0.108 | 0.038 | -0.04 | 0.004 | -0.019 |
| PSMC1 (UniProt P62191) | 0.065 | 0.02 | -0.025 | 0.062 | 0.036 | -0.014 | -0.082 | 0 | 0.087 | -0.015 | 0.011 | 0.029 | 0.014 | 0.043 | -0.013 | -0.013 | -0.032 | 0.001 | 0.026 | -0.047 |
| PJA2 (UniProt O43164) | -0.121 | -0.072 | 0.023 | -0.021 | 0.036 | -0.04 | -0.06 | 0.008 | 0.071 | 0.018 | -0.006 | -0.047 | -0.049 | 0.029 | 0.004 | -0.001 | -0.005 | 0.026 | -0.059 | -0.075 |
| POLA2 (UniProt Q14181) | -0.038 | 0.058 | -0.036 | -0.072 | -0.101 | -0.02 | 0.022 | 0.001 | -0.04 | 0.041 | -0.102 | -0.115 | -0.129 | -0.133 | -0.014 | 0.072 | 0.054 | 0.058 | -0.054 | -0.026 |
